Results as given in PMC7862700, “An all-to-all approach to the identification of sequence-specific readers for epigenetic DNA modifications on cytosine”.

Legend:
Test in all cases: DAPPL (digital affinity profiling via proximity ligation, sequencing); 10 mM Tris-HCl pH 7.5, 50 mM NaCl, 1 mM DTT, 4% glycerol, room temperature, 30 min; GST-TFs on glutathione beads, 16-mer random dsDNA library, 0.1% formaldehyde crosslink after washing; high values mean tight binding
FEV = target: T1, FEV (Homo sapiens, UniProt Q99581 1-238); conditions: protein: recombinant; tags: N-terminal GST; dsDNA, one strand shown
T1 sequence: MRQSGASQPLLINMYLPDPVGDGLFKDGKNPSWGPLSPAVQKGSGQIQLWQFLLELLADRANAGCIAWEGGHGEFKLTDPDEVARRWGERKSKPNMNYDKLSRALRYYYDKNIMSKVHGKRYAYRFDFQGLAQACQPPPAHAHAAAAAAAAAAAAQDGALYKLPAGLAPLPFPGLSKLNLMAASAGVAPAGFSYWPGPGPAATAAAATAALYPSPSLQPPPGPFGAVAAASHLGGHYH
In short: (§1)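 In yeast, human transcription factors were expressed with a GST fusion, then pulled down on glutathione beads and given DNA barcodes. Pooled with a tag-only sample, they were exposed to 200 nmole of a 16-mer random double-stranded DNA library (Tris/NaCl/DTT/glycerol buffer, room temperature, 30 min), washed, crosslinked with 0.1% formaldehyde, proximity-ligated using BsaI/T4 ligase for 1 h at 37 °C, PCR-amplified and read on an Illumina NextSeq500. Each hexamer's frequency of reads for a factor, divided by the matching frequency for the tag-only sample, gives the binding signal.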

ETV5 = ETV5 (Homo sapiens, UniProt P41161 1-510); conditions: protein: recombinant; tags: N-terminal GST; dsDNA, one strand shown
Sequence of ETV5 (P41161 whole entry): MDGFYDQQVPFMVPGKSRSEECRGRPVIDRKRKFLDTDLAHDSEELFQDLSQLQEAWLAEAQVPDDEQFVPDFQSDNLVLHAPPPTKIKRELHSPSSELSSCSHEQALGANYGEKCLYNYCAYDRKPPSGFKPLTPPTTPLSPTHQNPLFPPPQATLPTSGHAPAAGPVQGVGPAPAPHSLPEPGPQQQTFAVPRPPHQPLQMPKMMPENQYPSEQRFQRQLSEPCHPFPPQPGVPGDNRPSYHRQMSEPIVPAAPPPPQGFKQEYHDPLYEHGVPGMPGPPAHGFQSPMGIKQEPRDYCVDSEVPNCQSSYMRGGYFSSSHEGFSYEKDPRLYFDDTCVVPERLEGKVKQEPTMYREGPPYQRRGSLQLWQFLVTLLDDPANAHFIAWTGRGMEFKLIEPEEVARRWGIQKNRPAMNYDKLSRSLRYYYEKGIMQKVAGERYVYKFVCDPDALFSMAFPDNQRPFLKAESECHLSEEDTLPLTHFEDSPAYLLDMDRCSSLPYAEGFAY
In short: as §1

HSF1 = HSF1 (Homo sapiens, UniProt Q00613 1-529); conditions: protein: recombinant; tags: N-terminal GST; chain copies: 3; dsDNA, one strand shown
Sequence of HSF1 (Q00613 whole entry): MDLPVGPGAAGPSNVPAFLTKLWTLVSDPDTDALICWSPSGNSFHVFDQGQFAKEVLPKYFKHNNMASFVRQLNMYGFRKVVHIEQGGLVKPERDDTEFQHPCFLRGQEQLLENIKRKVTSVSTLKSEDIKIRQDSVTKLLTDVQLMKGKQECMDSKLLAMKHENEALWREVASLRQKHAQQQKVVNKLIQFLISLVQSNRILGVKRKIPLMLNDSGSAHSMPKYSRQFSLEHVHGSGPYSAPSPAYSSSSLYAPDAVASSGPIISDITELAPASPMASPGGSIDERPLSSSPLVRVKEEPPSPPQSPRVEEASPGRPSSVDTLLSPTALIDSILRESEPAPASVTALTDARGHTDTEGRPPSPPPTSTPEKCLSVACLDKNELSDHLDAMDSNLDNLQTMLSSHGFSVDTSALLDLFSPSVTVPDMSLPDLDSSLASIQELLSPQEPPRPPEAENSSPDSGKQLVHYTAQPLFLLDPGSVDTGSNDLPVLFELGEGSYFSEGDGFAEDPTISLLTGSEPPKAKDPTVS
In short: as §1

SPIC = target: T2, SPIC (Homo sapiens, UniProt Q8N5J4 1-248); conditions: protein: recombinant; tags: N-terminal GST; dsDNA, one strand shown
T2 sequence: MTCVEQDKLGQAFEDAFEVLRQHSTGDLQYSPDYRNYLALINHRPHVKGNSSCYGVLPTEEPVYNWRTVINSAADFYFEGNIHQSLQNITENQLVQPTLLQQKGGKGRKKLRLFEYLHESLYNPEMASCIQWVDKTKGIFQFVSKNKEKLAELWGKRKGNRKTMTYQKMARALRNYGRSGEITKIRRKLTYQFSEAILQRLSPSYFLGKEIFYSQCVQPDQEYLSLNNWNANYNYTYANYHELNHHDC
In short: as §1

ELF4 = ELF4 (Homo sapiens, UniProt Q99607 1-663); conditions: protein: recombinant; tags: N-terminal GST; dsDNA, one strand shown
Sequence of ELF4 (Q99607 whole entry): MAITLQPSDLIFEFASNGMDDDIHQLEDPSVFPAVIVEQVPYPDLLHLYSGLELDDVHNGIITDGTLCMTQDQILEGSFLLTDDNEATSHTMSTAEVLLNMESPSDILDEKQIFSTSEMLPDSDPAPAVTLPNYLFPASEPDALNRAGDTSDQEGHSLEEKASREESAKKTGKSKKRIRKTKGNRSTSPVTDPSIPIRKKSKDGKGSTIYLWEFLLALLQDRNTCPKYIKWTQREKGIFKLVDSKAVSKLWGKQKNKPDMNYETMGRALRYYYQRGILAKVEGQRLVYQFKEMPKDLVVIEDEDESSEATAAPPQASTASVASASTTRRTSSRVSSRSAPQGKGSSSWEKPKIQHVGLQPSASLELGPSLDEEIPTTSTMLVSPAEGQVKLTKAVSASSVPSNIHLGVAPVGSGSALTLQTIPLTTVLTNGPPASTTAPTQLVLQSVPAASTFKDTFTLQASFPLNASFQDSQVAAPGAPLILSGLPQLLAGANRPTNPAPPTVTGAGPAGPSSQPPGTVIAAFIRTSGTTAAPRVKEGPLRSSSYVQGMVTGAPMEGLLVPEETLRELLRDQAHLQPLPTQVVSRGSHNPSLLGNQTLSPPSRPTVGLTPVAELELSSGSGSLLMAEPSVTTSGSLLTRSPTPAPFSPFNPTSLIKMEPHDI
In short: as §1

ELK4 = target: T3, ELK4 (Homo sapiens, UniProt P28324-2 1-405); conditions: protein: recombinant; tags: N-terminal GST; dsDNA, one strand shown
T3 sequence: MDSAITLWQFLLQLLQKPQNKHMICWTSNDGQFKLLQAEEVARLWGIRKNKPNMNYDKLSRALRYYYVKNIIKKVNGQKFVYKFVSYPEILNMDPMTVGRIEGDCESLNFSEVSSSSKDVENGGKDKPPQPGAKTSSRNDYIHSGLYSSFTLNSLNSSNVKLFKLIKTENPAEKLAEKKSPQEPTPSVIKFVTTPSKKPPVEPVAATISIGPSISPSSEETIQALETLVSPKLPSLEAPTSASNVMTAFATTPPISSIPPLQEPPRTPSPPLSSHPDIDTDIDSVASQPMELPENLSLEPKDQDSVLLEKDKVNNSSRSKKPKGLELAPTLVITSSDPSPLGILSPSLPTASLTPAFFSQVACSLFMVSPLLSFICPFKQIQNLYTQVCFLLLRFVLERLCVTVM
In short: as §1

ETV2 = target: T4, ETV2 (Homo sapiens, UniProt O00321 1-342); conditions: protein: recombinant; tags: N-terminal GST; dsDNA, one strand shown
T4 sequence: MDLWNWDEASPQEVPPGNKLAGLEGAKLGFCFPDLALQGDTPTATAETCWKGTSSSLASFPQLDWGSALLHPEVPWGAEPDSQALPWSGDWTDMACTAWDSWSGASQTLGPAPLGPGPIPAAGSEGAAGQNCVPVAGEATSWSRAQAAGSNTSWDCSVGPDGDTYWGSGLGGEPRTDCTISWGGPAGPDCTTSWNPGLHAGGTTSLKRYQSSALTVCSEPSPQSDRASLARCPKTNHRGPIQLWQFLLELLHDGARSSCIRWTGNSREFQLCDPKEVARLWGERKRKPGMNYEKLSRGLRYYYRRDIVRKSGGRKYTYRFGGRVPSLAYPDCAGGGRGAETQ
In short: as §1

ELF3 = target: T5, ELF3 (Homo sapiens, UniProt P78545 1-371); conditions: protein: recombinant; tags: N-terminal GST; dsDNA, one strand shown
T5 sequence: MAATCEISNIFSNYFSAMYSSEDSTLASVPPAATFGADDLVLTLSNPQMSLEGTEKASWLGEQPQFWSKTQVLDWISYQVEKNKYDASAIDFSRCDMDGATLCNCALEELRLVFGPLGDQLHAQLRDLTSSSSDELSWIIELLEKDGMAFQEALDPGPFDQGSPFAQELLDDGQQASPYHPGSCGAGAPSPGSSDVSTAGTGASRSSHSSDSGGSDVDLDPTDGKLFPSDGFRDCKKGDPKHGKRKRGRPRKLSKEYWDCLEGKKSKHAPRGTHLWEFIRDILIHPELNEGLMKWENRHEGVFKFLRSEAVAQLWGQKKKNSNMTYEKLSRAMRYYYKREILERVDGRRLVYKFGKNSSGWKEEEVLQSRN
In short: as §1

CRX = CRX (Homo sapiens, UniProt O43186 1-299); conditions: protein: recombinant; tags: N-terminal GST; dsDNA, one strand shown
Sequence of CRX (O43186 whole entry): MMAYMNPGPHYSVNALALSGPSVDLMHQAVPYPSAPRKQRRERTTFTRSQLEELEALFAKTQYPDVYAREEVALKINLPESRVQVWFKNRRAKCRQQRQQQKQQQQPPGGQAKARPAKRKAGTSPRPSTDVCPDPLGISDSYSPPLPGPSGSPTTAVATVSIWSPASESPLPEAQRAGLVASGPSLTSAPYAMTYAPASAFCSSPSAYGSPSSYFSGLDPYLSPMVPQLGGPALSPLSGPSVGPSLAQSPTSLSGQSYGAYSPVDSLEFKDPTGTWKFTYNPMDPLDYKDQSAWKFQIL
In short: as §1

ETV1 = ETV1 (Homo sapiens, UniProt P50549 1-477); conditions: protein: recombinant; tags: N-terminal GST; dsDNA, one strand shown
Sequence of ETV1 (P50549 whole entry): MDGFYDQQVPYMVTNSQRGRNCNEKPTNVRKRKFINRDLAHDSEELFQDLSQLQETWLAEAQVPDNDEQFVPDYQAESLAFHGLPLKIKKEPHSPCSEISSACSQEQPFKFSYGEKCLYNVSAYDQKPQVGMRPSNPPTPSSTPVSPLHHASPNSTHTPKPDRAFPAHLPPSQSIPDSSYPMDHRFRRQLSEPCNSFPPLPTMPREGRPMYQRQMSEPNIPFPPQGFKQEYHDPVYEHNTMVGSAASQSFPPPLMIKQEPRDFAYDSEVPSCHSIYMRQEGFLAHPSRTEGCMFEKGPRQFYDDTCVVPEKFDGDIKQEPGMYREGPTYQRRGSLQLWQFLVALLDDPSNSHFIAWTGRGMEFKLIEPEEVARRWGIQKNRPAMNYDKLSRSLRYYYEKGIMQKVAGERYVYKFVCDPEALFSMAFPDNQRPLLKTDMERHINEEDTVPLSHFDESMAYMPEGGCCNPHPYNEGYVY
In short: as §1

ERF = target: T6, ERF (Homo sapiens, UniProt P50548 1-548); conditions: protein: recombinant; tags: N-terminal GST; dsDNA, one strand shown
T6 sequence: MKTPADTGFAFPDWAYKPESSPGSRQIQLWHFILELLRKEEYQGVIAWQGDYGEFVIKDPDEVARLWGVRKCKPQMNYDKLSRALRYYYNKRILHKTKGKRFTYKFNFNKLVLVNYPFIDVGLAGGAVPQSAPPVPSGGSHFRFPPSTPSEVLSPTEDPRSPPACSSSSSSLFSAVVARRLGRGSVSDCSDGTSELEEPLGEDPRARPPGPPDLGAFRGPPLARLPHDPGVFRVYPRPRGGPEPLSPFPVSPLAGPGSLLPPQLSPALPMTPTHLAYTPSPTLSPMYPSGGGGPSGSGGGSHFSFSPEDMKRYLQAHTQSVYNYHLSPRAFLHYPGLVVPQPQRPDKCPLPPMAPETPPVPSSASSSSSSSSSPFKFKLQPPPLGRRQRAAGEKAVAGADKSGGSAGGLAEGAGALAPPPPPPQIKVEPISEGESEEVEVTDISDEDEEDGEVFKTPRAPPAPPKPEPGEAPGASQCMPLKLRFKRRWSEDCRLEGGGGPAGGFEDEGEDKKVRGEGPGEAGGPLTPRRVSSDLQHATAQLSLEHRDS
In short: as §1

ETV3L = target: T7, ETV3L (Homo sapiens, UniProt Q6ZN32 1-361); conditions: protein: recombinant; tags: N-terminal GST; dsDNA, one strand shown
T7 sequence: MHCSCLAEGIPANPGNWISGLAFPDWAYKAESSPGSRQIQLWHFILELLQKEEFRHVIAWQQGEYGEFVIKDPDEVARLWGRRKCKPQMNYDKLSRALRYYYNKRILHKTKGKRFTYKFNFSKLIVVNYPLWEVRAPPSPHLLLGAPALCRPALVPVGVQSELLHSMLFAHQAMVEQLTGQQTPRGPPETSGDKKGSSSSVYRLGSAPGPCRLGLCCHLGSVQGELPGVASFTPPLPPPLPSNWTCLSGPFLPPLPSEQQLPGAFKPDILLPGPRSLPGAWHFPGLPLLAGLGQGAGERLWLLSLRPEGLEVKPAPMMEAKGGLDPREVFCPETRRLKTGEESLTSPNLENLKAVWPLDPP
In short: as §1

ETS2 = target: T8, ETS2 (Homo sapiens, UniProt P15036 1-469); conditions: protein: recombinant; tags: N-terminal GST; dsDNA, one strand shown
T8 sequence: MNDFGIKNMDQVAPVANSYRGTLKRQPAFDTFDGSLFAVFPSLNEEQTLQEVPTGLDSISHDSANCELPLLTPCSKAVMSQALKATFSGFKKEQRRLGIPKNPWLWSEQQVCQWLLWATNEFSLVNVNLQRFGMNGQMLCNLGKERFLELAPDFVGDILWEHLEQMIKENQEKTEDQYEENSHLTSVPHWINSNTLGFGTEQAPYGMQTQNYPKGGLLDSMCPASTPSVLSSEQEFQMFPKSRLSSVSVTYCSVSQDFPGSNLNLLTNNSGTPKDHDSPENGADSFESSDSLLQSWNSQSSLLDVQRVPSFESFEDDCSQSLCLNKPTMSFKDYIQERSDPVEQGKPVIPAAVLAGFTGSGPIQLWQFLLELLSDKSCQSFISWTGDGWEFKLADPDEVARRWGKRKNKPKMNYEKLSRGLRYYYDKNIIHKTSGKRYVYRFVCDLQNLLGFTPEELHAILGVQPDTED
In short: as §1

SPDEF = target: T9, SPDEF (Homo sapiens, UniProt O95238 1-335); conditions: protein: recombinant; tags: N-terminal GST; dsDNA, one strand shown
T9 sequence: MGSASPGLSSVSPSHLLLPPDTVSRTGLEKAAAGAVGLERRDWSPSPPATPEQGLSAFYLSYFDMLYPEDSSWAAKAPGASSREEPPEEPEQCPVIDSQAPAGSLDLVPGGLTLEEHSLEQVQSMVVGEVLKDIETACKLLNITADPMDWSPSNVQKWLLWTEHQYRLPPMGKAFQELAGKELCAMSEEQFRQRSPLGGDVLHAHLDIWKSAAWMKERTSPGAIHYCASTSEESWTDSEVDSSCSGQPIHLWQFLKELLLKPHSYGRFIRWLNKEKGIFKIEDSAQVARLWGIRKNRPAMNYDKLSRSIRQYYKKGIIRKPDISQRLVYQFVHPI
In short: as §1

ETV7 = target: T10, ETV7 (Homo sapiens, UniProt Q9Y603 1-341); conditions: protein: recombinant; tags: N-terminal GST; dsDNA, one strand shown
T10 sequence: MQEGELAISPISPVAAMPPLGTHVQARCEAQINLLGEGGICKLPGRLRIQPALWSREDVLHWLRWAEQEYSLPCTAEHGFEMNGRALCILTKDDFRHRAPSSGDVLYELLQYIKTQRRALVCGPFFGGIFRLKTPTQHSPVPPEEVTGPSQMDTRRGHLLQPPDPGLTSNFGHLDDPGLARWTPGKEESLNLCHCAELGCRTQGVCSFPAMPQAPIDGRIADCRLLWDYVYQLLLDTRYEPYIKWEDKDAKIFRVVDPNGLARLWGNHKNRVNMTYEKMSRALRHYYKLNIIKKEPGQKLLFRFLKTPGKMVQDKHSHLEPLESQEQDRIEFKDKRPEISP
In short: as §1

ELF5 = target: T11, ELF5 (Homo sapiens, UniProt Q9UKW6-2 1-255); conditions: protein: recombinant; tags: N-terminal GST; dsDNA, one strand shown
T11 sequence: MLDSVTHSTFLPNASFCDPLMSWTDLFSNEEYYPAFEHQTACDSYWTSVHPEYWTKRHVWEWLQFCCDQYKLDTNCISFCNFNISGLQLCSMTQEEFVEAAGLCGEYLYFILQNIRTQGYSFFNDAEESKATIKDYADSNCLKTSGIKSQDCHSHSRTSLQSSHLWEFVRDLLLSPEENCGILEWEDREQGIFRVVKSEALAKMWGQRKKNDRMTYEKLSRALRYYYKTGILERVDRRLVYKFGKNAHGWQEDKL
In short: as §1

ETV3 = target: T12, ETV3 (Homo sapiens, UniProt P41162-2 1-143); conditions: protein: recombinant; tags: N-terminal GST; dsDNA, one strand shown
T12 sequence: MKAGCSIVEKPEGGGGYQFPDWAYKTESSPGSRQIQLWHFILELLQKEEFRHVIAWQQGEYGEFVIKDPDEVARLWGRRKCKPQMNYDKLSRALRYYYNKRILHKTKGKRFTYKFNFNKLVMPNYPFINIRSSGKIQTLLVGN
In short: as §1

ETV6 = ETV6 (Homo sapiens, UniProt P41212 1-452); conditions: protein: recombinant; tags: N-terminal GST; dsDNA, one strand shown
Sequence of ETV6 (P41212 whole entry): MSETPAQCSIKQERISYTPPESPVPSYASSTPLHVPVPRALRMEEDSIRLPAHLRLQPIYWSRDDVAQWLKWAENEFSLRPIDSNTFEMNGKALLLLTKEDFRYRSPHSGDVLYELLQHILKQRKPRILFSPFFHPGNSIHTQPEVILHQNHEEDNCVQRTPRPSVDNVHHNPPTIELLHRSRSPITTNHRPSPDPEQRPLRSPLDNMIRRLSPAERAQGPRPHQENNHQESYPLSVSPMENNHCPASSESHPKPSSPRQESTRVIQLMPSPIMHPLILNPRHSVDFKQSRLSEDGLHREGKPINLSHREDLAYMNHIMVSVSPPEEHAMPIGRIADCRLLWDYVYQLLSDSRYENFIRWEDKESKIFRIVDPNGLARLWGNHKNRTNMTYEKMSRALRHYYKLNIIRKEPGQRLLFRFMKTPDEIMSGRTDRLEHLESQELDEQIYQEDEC
In short: as §1

Q: How did the binding signal (FEV) turn out when AAATGA was run?
A: 1.26 fold enrichment (6-mer frequency, TF over GST control)

Q: And the binding signal (ETV5)?
A: 1.32 fold enrichment (6-mer frequency, TF over GST control)

Q: What about the binding signal (HSF1) of the same sequence?
A: 1.12 fold enrichment (6-mer frequency, TF over GST control)

Q: What about the binding signal (SPIC) of the same sequence?
A: 1.54 fold enrichment (6-mer frequency, TF over GST control)

Q: What about the binding signal (ELF4) of the same sequence?
A: 1.29 fold enrichment (6-mer frequency, TF over GST control)

Q: What about the binding signal (ELK4) of the same sequence?
A: 1.29 fold enrichment (6-mer frequency, TF over GST control)

Q: What about the binding signal (ETV2) of the same sequence?
A: 1.36 fold enrichment (6-mer frequency, TF over GST control)

Q: And the binding signal (ELF3)?
A: 1.41 fold enrichment (6-mer frequency, TF over GST control)

Q: And the binding signal (CRX)?
A: 1.16 fold enrichment (6-mer frequency, TF over GST control)

Q: And the binding signal (ETV1)?
A: 1.29 fold enrichment (6-mer frequency, TF over GST control)

Q: And the binding signal (ERF)?
A: 1.42 fold enrichment (6-mer frequency, TF over GST control)

Q: What about the binding signal (ETV3L) of the same sequence?
A: 1.29 fold enrichment (6-mer frequency, TF over GST control)

Q: What about the binding signal (ETS2) of the same sequence?
A: 1.29 fold enrichment (6-mer frequency, TF over GST control)

Q: What about the binding signal (SPDEF) of the same sequence?
A: 1.18 fold enrichment (6-mer frequency, TF over GST control)

Q: What about the binding signal (ETV7) of the same sequence?
A: 1.42 fold enrichment (6-mer frequency, TF over GST control)

Q: What about the binding signal (ELF5) of the same sequence?
A: 1.25 fold enrichment (6-mer frequency, TF over GST control)

Q: What about the binding signal (ETV3) of the same sequence?
A: 1.43 fold enrichment (6-mer frequency, TF over GST control)

Q: What about the binding signal (ETV6) of the same sequence?
A: 1.47 fold enrichment (6-mer frequency, TF over GST control)
